{"source": "PubChem BioAssay (NCI)", "note": "Several values for one entry are separate records, joined by “and”; a condition that tells them apart may be missing. Identical values can stand only once. About 83,000 compounds went through this panel and 20% of them were active in at least one assay; those are over-represented in the sample as a whole.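 Note: values are percent growth. 100 is the growth of untreated cells, values between 100 and 0 indicate rising inhibition; between -100 and 0 indicates cell death.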 Unmarked numbers belong to inactive results. Activity calls are given as the source filed them. Rule for the calls: active = growth percent below 10; inactive = the rest.", "data": [{"tested_on": "SF-539 CNS", "assay": "NCI-60 one-dose screen, 48 h (100 = growth as untreated, 0 = no growth, -100 = all killed)", "conditions": "10 µM unless noted", "values": [{"molecule": "CCOC(=O)C1=C(C)N=C2SC=C(c3ccc(F)cc3)N2[C@H]1c1cn(-c2ccccc2)nc1-c1ccc(Cl)cc1", "growth": "101%"}, {"molecule": "CCN(C(=O)N1CCN(c2cc3c(cc2F)c(=O)c(C(=O)O)cn3C2CC2)CC1)c1nc(-c2ccccc2)cs1", "growth": "8.47% (active)"}, {"molecule": "O=C(/C=C/c1ccc(Cl)s1)c1ccc(Cl)s1", "growth": "114% and 98.3%"}, {"molecule": "C=CCOc1ccc(/C=C2\\SC(=S)N(CCc3ccc(O)cc3)C2=O)cc1", "growth": "82.7%"}, {"molecule": "Cc1c(CC(=O)OCCO)cc(-c2ccc(Cl)cc2)n1-c1ccccc1", "growth": "101%"}, {"molecule": "CC1(C)C(N)=Nc2cc(OCCCN3Cc4ccc(OCCc5cn(CC(=O)N6CCC(CCN7CCCC7)CC6)nn5)cc4C3)c(OCC3CC3)cc21", "growth": "97%"}, {"molecule": "O=C1OCC2=C1C(c1cccc(C(F)(F)F)c1)c1cc3c(cc1N2CCO)OCCO3", "note": "(centres undefined)", "growth": "-8.3% (active)"}, {"molecule": "N#CC1=C(N)Oc2c(sc3c(Br)cccc23)C1c1ccccn1", "note": "(centres undefined)", "growth": "6.33% (active)"}, {"molecule": "O=C1c2cccc3cccc(c23)C(=O)N1N1C(=O)c2cccc3c(N4CCNCC4)ccc(c23)C1=O", "growth": "100%"}, {"molecule": "O=C(Nc1ccc(F)cc1)c1cc2cc(Nc3nc(-c4ccccc4)nc4ccccc34)ccc2oc1=O", "growth": "108%"}, {"molecule": "O=C1c2cc3c(cc2-c2c1c1ccc(Cl)cc1c(=O)n2CCCn1ccnc1)OCO3", "growth": "-50.3% (active)"}, {"molecule": "COc1ccc(C/C(C)=C(/c2ccc(OCCN3CCCC3)cc2)c2ccc(OC(=O)NCc3ccccc3)cc2)cc1", "growth": "82.5%"}, {"molecule": "CCCO/N=C/c1ccccn1", "growth": "110% and 95%"}, {"molecule": "COc1ccc(-c2csc(NC(=O)CN3CCN(CCO)CC3)n2)cc1NS(=O)(=O)c1cccc2c(N(C)C)cccc12", "growth": "65.7%"}, {"molecule": "Cc1ccc(-c2nc3nc(-c4ccccc4)nc(N4CCN(S(=O)(=O)c5ccccc5)CC4)c3o2)cc1", "growth": "52.5%"}, {"molecule": "CCOc1nc(-c2ccccc2)cc2c(O)c(C(=O)N/N=C/c3ccc(N(C)C)cc3)[nH]c(=O)c12", "growth": "99.7%"}, {"molecule": "C/C(=C(\\c1ccc(OCCN2CCOCC2)cc1)c1ccc(OC(=O)C2CCCCC2)cc1)c1ccc(Cl)cc1", "growth": "105%"}, {"molecule": "COc1ccc2c(c1)CC[C@@H]1[C@@H]2CC[C@]2(C)C3C(=CCC4C(=O)N(c5ccccc5)C(=O)C43)C[C@@H]12", "note": "(some centres undefined)", "growth": "96.7%"}, {"molecule": "CC(=O)c1c(C)nc2ccccc2c1/C=C/c1cccc(C)c1", "growth": "61.7%"}, {"molecule": "CCN(CC)CC#CCOC(=O)[C@]1(C)CCC[C@]2(C)c3ccc(C(C)C)cc3CC[C@@H]12", "growth": "79.6%"}, {"molecule": "O=C1/C(=C/c2ccc(-c3ccccc3C(F)(F)F)o2)SC(=S)N1CCc1ccc(O)cc1", "growth": "54.2%"}, {"molecule": "COc1ccc(-c2[nH]c3ccccc3c2-c2ccc(OC)cc2)cc1", "growth": "45.3%"}, {"molecule": "O=C(CN1C(=O)S/C(=C\\C(Cl)=C\\c2ccccc2)C1=O)NC1C=CS(=O)(=O)C1", "note": "(centres undefined)", "growth": "1.56% (active)"}, {"molecule": "CCOC(=O)N(O)c1ccc(/C=C/c2ccccc2)cc1", "growth": "96.5% and 85.1%"}, {"molecule": "COc1cc(/C=C2/C=C(c3ccc(C(C)(C)C)cc3)N(CCc3ccc(S(N)(=O)=O)cc3)C2=O)cc(OC)c1OC", "growth": "59%"}, {"molecule": "O=[N+]([O-])c1cc(C(F)(F)F)ccc1Sc1ccc(C(F)(F)F)cc1[N+](=O)[O-]", "growth": "61.1%"}, {"molecule": "O=C(N=Nc1c(O)[nH]c2ccccc12)Nc1ccccc1Cl", "growth": "95.7%"}, {"molecule": "Nc1n[nH]c2cccc(C#Cc3cccc(NC(=O)c4ccc(N5CCOCC5)c(C(F)(F)F)c4)c3)c12", "growth": "-56% (active)"}, {"molecule": "COc1ccc(Oc2nc(Nc3ccc(N4CCOCC4)cc3)ncc2NC(=O)c2cc(OC)cc(OC)c2)cc1", "growth": "87.2%"}, {"molecule": "COc1cc(F)c(/C=C/c2cc(/C=C/c3cc(OC)c(OC)cc3F)n(-c3cc(F)cc(F)c3)n2)cc1OC", "growth": "83.4%"}, {"molecule": "[Cu+].[NH-][C@H]1C[N-]C(=O)[C@H]([C@H]2CCN=C(N)N2)[N-]C(=O)/C(=C\\NC(N)=O)[N-]C(=O)[C@H](CNC(=O)C[C@@H](N)CCCN)[N-]C(=O)[C@H](CO)[N-]C1=O", "growth": "106%"}, {"molecule": "COc1cc(N=Nc2ccc(O)c3ncccc23)c2ncccc2c1", "growth": "10.1%"}, {"molecule": "O=S(=O)(O)c1ccc(N=Nc2ccc(N=Nc3cccc4ccccc34)c(S(=O)(=O)O)c2)cc1", "growth": "102%"}, {"molecule": "COc1ccc(-c2cc(-c3cccnc3)nc3sc4c(Cl)nnnc4c23)cc1OC", "growth": "101%"}, {"molecule": "C=C1C(=O)O[C@@H]2[C@H]3[C@H](COC(C)=O)[C@@H](OC(C)=O)C[C@H]3C(=C)[C@@H](O)C[C@@H]12", "growth": "103%"}, {"molecule": "CCCn1nc(C(=O)N2CCCCC2)c2c1CCC(N1CCC(c3ccncc3)CC1)C2", "note": "(centres undefined)", "growth": "107%"}, {"molecule": "CN1CCN(c2ccc(/C=C/C(=O)c3ccc(O)cc3)cc2)CC1", "growth": "91.9%"}, {"molecule": "CCN(c1cc(-c2ccc(CN3CCC(/C=C/S(=O)(=O)c4ccccc4)CC3)cc2)cc(C(=O)NCc2c(C)cc(C)[nH]c2=O)c1C)C1CCOCC1", "growth": "59.3%"}, {"molecule": "Cc1ccc(-c2nc3nc(-c4ccc(Cl)cc4)nc(N4CCCNCC4)c3o2)cc1", "growth": "-96.1% (active)"}]}]}
